In PubChem BioAssay:
“And” between values parts separate entries of the source, which are not always exact repeats. Equal entries are not always repeated. Inconclusive results are not listed. The source made the active and inactive calls. Unless noted, cut-off not given; nearly all actives show IC50 up to about 30 µM.

What was measured:
[1] = growth inhibition of DIPG cells – cell-based, MIPE5.0 library, qHTS (AID 1347068); settings: SU-DIPG-XXV viability;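 on IC50: cells exposed to compound for 48 hours before viability readout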
[2] = viability loss with induced miR-34 in A549 – imaging, A549 dox-inducible miR-34, nuclei and caspase counts, primary screen (AID 1347080;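 active means compounds whose cell count with miR-34 switched on is under 0.7 times the count with it off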); settings: A549 miR-34 inducible, Hoechst nuclei count, 48 h
[3] = MELAS cybrid and Rieske KO viability enhancers – cell-based, MELAS cybrids, Rieske KO mouse fibroblasts, CellTiter-Glo, primary screen (AID 1508586;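 active means mean z-score across replicates of 1.96 or higher in either the MELAS or the Rieske mutant cell line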;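 further: z relative to plate mean and SD of compound and empty wells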); settings: low glucose
[4] = P. berghei load reduction in hepatocytes – cell-based, HepG2, luciferase luminescence, HepG2 viability, primary screen (AID 624349; in the data active means parasite load remaining mostly below about 12%, no sharp cut-off; inactive means mostly above about 10%;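 further: 100% = mean of DMSO negative control wells on the same plate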); settings: P. berghei liver stage in HepG2, luciferase luminescence, concentration not given here; parasite load remaining: stronger effect = lower value; viability: measured here: HepG2 viability without parasites
[5] = system: Hepatitis C virus NS3 helicase; assay: blockers of NS3h binding to ssDNA – biochemical, fluorescence polarization, LOPAC1280 library, primary screen (AID 687035; in the data active means inhibition above about 37%); settings: Purified HCV NS3 helicase, Cy5-dT15 ssDNA binding fluorescence polarization; stronger effect = higher value; concentration not given here
[6] = compounds altering Cy5-DNA-NS3h complex signal – biochemical, LOPAC1280, artefact control for HCV NS3 helicase inhibitor project (AID 687037; call rule not given here); settings: Cy5-DNA-NS3h complex fluorescence interference counterscreen
[7] = blockers of cellular phospholipid synthesis – cell-based, LOPAC library, screen 4, primary screen (AID 1347384; call rule not given here); settings: animal cells, phospholipid biosynthesis inhibition screen; at 10 µM
[8] = galactose survival enhancers in mitochondrial complex I cybrids – cell-based, galactose medium, ATP luminescence, primary screen (AID 1645843;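 active means z-score of at least 1.8 in each of two replicates, scored against plate mean and spread of sample wells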;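 further: positive z means more ATP and so rescue of galactose-driven cybrid death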); settings: complex I mutant cybrid cells, 72 h, stronger effect = higher value
[9] = stronger effect = lower value, cell number ratio, induced over uninduced
[10] = measured here: relative caspase fold change +Dox/-Dox
[11] = measured here: total cells with miR-34 induction, stronger effect = lower value
[12] = measured here: total cells without miR-34 induction

**Q.** Which IC50 [1] does the source give for `O=C1S/C(=C\c2ccc(OCc3cccc(B(O)O)c3)cc2)C(=O)N1Cc1ccc(F)cc1` here?
**A.** Its IC50 is 23.5 µM (active).

**Q.** With `CCCCCCCCCCCCCC(=O)OCC` as the molecule, how does the fold change [2, 9] read?
**A.** The fold change was 1.01 (inactive).

**Q.** What about the fold change [2, 10] of the same molecule?
**A.** The fold change was 1.49.

**Q.** What about the cell count [2, 11] of the same molecule?
**A.** The cell count was 5310.

**Q.** And the cell count [2, 12]?
**A.** The cell count was 5240.

**Q.** With `C/C=C(/C)C(=O)O[C@H]1C(C)=CC23C(=O)C(C=C(CO)[C@@H](O)[C@]12O)[C@H]1[C@@H](C[C@H]3C)C1(C)C` (some centres undefined) as the molecule, how does the outcome [1] read?
**A.** Its outcome is “inactive”.

**Q.** With `CCOC(=O)C1=CCCCC1S(=O)(=O)Nc1ccc(F)cc1Cl` (centres undefined) as the molecule, how does the outcome [1] read?
**A.** The outcome was “inactive”.

**Q.** With `O=C(C(c1ccccc1)c1ccccc1)N1CCN(CC(O)COc2cccc3ncccc23)CC1` (centres undefined) as the molecule, how does the outcome [1] read?
**A.** Its outcome is “inactive”.

**Q.** Which outcome [1] does the source give for `O=c1[nH]nc2c3c(cccc13)NC(CN1Cc3ccccc3C1)=N2` here?
**A.** Its outcome is “inactive”.

**Q.** With `CC1=NN(c2ccc(C(=O)O)cc2)C(=O)/C1=C/c1ccc(-c2cc(C)c(C)cc2[N+](=O)[O-])o1` as the molecule, how does the outcome [1] read?
**A.** Its outcome is “inactive”.

**Q.** Which results are given for `COc1cc([C@@H]2c3cc4c(cc3[C@@H](OC3OC5COC(C)OC5C(O)C3O)[C@H]3COC(=O)[C@H]23)OCO4)cc(OC)c1O` (some centres undefined)?
**A.** fold change [2, 9]: 0.828 (inactive); fold change [2, 10]: 1.04; cell count [2, 11]: 1840; cell count [2, 12]: 2230

**Q.** With `CN(CCO)C1CCN(c2ccc(Nc3ncc4c5ccnc(F)c5n(C5CCCC5)c4n3)nc2)CC1` as the molecule, how does the outcome [1] read?
**A.** Its outcome is “inactive”.

**Q.** Which outcome [1] does the source give for `C=CC(=O)N[C@H]1CCOC[C@H]1Nc1ncc2cc(-c3c(Cl)c(OC)cc(OC)c3Cl)ccc2n1` here?
**A.** The outcome was “inactive”.

**Q.** With `COc1ccc(-c2cnc3c(-c4cccc5ncccc45)cnn3c2)cc1` as the molecule, how does the outcome [1] read?
**A.** Its outcome is “inactive”.

**Q.** What about the fold change [2, 9] of the same molecule?
**A.** Its fold change is 0.802 (inactive).

**Q.** And the fold change [2, 10]?
**A.** Its fold change is 0.646.

**Q.** What about the cell count [2, 11] of the same molecule?
**A.** The cell count was 4530.

**Q.** And the cell count [2, 12]?
**A.** The cell count was 5640.

**Q.** And the z-score ([3]; MELAS cybrid survival, CellTiter-Glo 48 h, stronger effect = higher value)?
**A.** The z-score was -0.0268 (inactive).

**Q.** What about the z-score ([3]; Rieske KO mouse fibroblast survival, CellTiter-Glo 72 h) of the same molecule?
**A.** The z-score was -0.688.

**Q.** For `CC(C)(C)S(=O)(=O)c1ccc2nccc(Nc3n[nH]c4ccc(F)cc34)c2c1`, which outcome [1] is on record?
**A.** Its outcome is “inactive”.

**Q.** Which fold change [2, 9] does the source give for `C=C(C)[C@@H]1CCC(C)=C[C@H]1c1c(O)cc(C)cc1O` here?
**A.** Its fold change is 0.94 (inactive).

**Q.** And the fold change [2, 10]?
**A.** The fold change was 1.01.

**Q.** What about the cell count [2, 11] of the same molecule?
**A.** The cell count was 5290.

**Q.** And the cell count [2, 12]?
**A.** The cell count was 5630.

**Q.** Which fold change [2, 9] does the source give for `C[C@@H](O)CCC[C@H](O)/C=C/C1=C(C/C=C\CCCC(=O)O)C(=O)CC1` here?
**A.** The fold change was 0.915 (inactive).

**Q.** And the fold change [2, 10]?
**A.** Its fold change is 1.31.

**Q.** And the cell count [2, 11]?
**A.** The cell count was 5730.

**Q.** What about the cell count [2, 12] of the same molecule?
**A.** Its cell count is 6260.

**Q.** For `O=C1NC(=O)/C(=C/c2ccc3nccnc3c2)S1`, which parasite load remaining [4] is on record?
**A.** The parasite load remaining was 25.6% (inactive).

**Q.** And the viability [4]?
**A.** Its viability is 76.4%.

**Q.** And the inhibition [5]?
**A.** The inhibition was 0% (inactive).

**Q.** What about the fluorescence ratio (interference) [6] of the same molecule?
**A.** Its fluorescence ratio (interference) is 1 (inactive).

**Q.** And the outcome [1]?
**A.** Its outcome is “inactive”.

**Q.** And the fold change [2, 9]?
**A.** The fold change was 0.99 (inactive) and 0.764 (inactive).

**Q.** And the fold change [2, 10]?
**A.** Its fold change is 0.943 and 0.46.

**Q.** What about the cell count [2, 11] of the same molecule?
**A.** Its cell count is 3810 and 4630.

**Q.** What about the cell count [2, 12] of the same molecule?
**A.** The cell count was 3850 and 6050.

**Q.** What about the outcome [7] of the same molecule?
**A.** Its outcome is “inactive”.

**Q.** And the z-score [8]?
**A.** Its z-score is 0.905 (inactive).

**Q.** With `CCCCCCCCCCCCCCCC(=O)OC[C@H](COP(=O)([O-])OCC[N+](C)(C)C)OC(=O)CCCCCCCC(=O)O` as the molecule, how does the fold change [2, 9] read?
**A.** Its fold change is 0.924 (inactive).

**Q.** What about the fold change [2, 10] of the same molecule?
**A.** The fold change was 0.678.

**Q.** What about the cell count [2, 11] of the same molecule?
**A.** The cell count was 5760.

**Q.** What about the cell count [2, 12] of the same molecule?
**A.** The cell count was 6240.

**Q.** For `CCCCC1C(=O)CC[C@H]2[C@@H]1CC(=O)[C@@H]2CCCCCCC(=O)O` (some centres undefined), which fold change [2, 9] is on record?
**A.** Its fold change is 0.957 (inactive).

**Q.** And the fold change [2, 10]?
**A.** Its fold change is 0.967.

**Q.** What about the cell count [2, 11] of the same molecule?
**A.** The cell count was 5230.

**Q.** What about the cell count [2, 12] of the same molecule?
**A.** The cell count was 5460.

**Q.** With `Cc1ccc(Nc2cc(N[C@@H]3CCCC[C@@H]3N)nnc2C(N)=O)nc1C` as the molecule, how does the outcome [1] read?
**A.** The outcome was “inactive”.

**Q.** With `CC=CCC(C)C(O)C1C(=O)NC(CC)C(=O)N(C)CC(=O)N(C)C(CC(C)C)C(=O)NC(C(C)C)C(=O)N(C)C(CC(C)C)C(=O)NC(C)C(=O)NC(C)C(=O)N(C)C(CC(C)C)C(=O)N(C)C(CC(C)C)C(=O)N(C)C(C(C)C)C(=O)N1C` (centres undefined) as the molecule, how does the fold change [2, 9] read?
**A.** Its fold change is 1.07 (inactive) and 0.992 (inactive).

**Q.** And the fold change [2, 10]?
**A.** Its fold change is 0.343 and 1.41.

**Q.** For `COc1cc(/C=C/C(=O)N2CCCCCC2)cc(OC)c1OC`, which fold change [2, 9] is on record?
**A.** The fold change was 0.968 (inactive).

**Q.** And the fold change [2, 10]?
**A.** The fold change was 0.988.

**Q.** What about the cell count [2, 11] of the same molecule?
**A.** The cell count was 7660.

**Q.** And the cell count [2, 12]?
**A.** The cell count was 7910.

**Q.** For `Cn1c(NC[C@@H](N)Cc2ccccc2)nc(-c2ccncc2)c(-c2ccc3ccccc3c2)c1=O`, which outcome [1] is on record?
**A.** Its outcome is “inactive”.
